# ± gives the standard deviation of the averaged measurements. About 5,400 targets were measured; listed, in parts, are those with the largest changes and a random draw of the rest.
# Biological target: T1, UniProt P35613|P35613-2
# T1 sequence (whole entry): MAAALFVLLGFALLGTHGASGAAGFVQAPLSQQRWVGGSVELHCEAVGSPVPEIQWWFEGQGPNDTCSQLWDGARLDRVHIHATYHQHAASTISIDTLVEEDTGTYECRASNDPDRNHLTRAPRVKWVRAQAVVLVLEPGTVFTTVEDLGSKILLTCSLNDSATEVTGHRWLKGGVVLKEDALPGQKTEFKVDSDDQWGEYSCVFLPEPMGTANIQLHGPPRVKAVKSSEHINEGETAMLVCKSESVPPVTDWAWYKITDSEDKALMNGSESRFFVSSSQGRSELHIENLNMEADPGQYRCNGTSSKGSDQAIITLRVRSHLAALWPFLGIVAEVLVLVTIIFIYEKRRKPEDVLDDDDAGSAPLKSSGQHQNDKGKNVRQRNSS
# Experiment: NP40-soluble protein abundance relative to vehicle (solubility fold change) (ratio); higher = more soluble protein in presence of GTP
# Experimental: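 Solubility proteome profiling in Jurkat crude lysate. Lysate was treated with Mg-GTP (0.1-10 mM) for 10 min at room temperature and 3 min at 37 °C, then solubilised with 0.8% NP40 and benzonase, followed by ultracentrifugation. Proteins were quantified by TMT10 LC-MS/MS; the value is the NP40-soluble abundance relative to the NP40-processed vehicle, from 3 independent experiments.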
compound,measurement,setting,value
Nc1nc2c(ncn2[C@@H]2O[C@H](COP(=O)(O)OP(=O)(O)OP(=O)(O)O)[C@@H](O)[C@H]2O)c(=O)[nH]1 [guanosine triphosphate],NP40-soluble protein abundance,concentration: 0.1mM,0.873 ± 0.045
same,NP40-soluble protein abundance,concentration: 0.5mM,0.877 ± 0.074
same,NP40-soluble protein abundance,concentration: 1mM,0.91 ± 0.042
same,NP40-soluble protein abundance,concentration: 2mM,0.881 ± 0.081
same,NP40-soluble protein abundance,concentration: 4mM,0.878 ± 0.062
same,NP40-soluble protein abundance,concentration: 6mM,0.91 ± 0.087
same,NP40-soluble protein abundance,concentration: 8mM,0.872 ± 0.099
same,NP40-soluble protein abundance,concentration: 10mM,0.881 ± 0.065
